These results are taken from PubChem BioAssay.

A number with no mark means an inactive call. For some of these results: Measured potencies and affinities stand elsewhere. Activity calls are given as the source filed them. Unless noted, the rule behind the calls is not given here.

Assay [1] in a line: antimalarial activity against Dd2 strain (AID 2302;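 active = growth inhibition above 50% at the single 2 µM test dose, taken to imply half-maximal potency below 2 µM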;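 note: 0% = DMSO untreated growth and 100% = chloroquine plus artemisinin killed control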). To be noted: P. falciparum Dd2 in RBCs, LDH growth readout, 72 h; at 2 µM; hits give high values.
Assay [2] is described as follows: human hepatoma cell viability loss – ATP luminescence, cytotoxicity control for P. falciparum antimalarial project, primary screen (AID 2303;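 active = inhibition above 50%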;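 note: 0% = DMSO wells and 100% = digitonin-killed cells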). To be noted: HepG2 viability, 24-48 h, at 10 µM, hits give high values.
The target in assay [3] is L-lactate dehydrogenase (Plasmodium falciparum (isolate CDC / Honduras)) (UniProt Q27743). The experiment in a line: PfLDH activity inhibition – cell lysate, 3D7 strain, counter-screen for P. falciparum growth inhibition project (AID 2304).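 Note: 0% = vehicle and 100% = reference inhibitor.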 The settings on record: P. falciparum 3D7 crude extract, LDH APAD/NBT absorbance; at 2 µM; hits give high values.
A short description of assay [4]: inhibition of 3D7 malaria parasite growth – strain 3D7 (AID 2306).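 Note: 0% = DMSO wells and 100% = chloroquine plus artemisinin control wells.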 To be noted: P. falciparum 3D7 erythrocytic growth, LDH absorbance, 72 h; at 2 µM; hits give high values.
The target of assay [5] is Calcium-dependent protein kinase 1 (Plasmodium falciparum (isolate 3D7)) (UniProt P62344). Briefly: PfCDPK1 kinase inhibitors, biochemical, TCAMS library (AID 1159585; cut-off not given, nearly all actives have IC50 up to about 0.98 µM;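 note: inhibitors leave more ATP so luminescence rises with inhibition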). To be noted: recombinant PfCDPK1, Kinase-Glo ATP depletion luminescence.
In assay [6] the target is Plasmodium falciparum protein kinase 6 (PK6, PF3D7_1337100) (UniProt Q8IDW1). The experiment in a line: PfPK6 kinase inhibitors, biochemical, TCAMS library (AID 1159586). To be noted: recombinant PfPK6, Kinase-Glo ATP depletion luminescence. (In general: Kinase-Glo measures the ATP left after a reaction by luminescence.)
Assay [7] addresses Protein kinase 7 (PK7), Plasmodium falciparum 3D7 (PF3D7_0213400) (UniProt Q7YTF7). Briefly: inhibition of Plasmodium PK7 catalytic activity – biochemical, TCAMS antimalarial set, Kinase-Glo luminescence (AID 1159587). The settings on record: recombinant PfPK7, Kinase-Glo ATP depletion luminescence.
The target in assay [8] is Calcium-dependent protein kinase 4 (Plasmodium falciparum (isolate 3D7)) (UniProt Q8IBS5). The experiment in a line: PfCDPK4 kinase inhibitors, biochemical, TCAMS library (AID 1159588; cut-off not given, nearly all actives have IC50 up to about 0.91 µM). The settings on record: recombinant PfCDPK4, Kinase-Glo ATP depletion luminescence.
Calcium-dependent protein kinase 4 (Plasmodium falciparum (isolate 3D7)), sequence (Q8IBS5 whole entry, looked up): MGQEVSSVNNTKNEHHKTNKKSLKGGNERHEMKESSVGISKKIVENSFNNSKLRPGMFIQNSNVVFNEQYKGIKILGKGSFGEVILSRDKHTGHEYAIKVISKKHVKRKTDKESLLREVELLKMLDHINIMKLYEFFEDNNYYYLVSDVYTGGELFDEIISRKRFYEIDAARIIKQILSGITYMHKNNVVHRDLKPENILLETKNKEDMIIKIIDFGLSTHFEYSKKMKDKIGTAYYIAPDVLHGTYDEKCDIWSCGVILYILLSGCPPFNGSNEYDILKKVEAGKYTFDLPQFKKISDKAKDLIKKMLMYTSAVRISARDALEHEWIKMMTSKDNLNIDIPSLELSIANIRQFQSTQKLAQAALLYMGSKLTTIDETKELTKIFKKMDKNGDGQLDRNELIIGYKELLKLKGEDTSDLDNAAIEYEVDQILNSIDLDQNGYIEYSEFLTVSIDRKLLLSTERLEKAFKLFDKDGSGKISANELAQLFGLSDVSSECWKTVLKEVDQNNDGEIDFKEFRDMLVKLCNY

Plasmodium falciparum protein kinase 6 (PK6, PF3D7_1337100), sequence (Q8IDW1 1-305): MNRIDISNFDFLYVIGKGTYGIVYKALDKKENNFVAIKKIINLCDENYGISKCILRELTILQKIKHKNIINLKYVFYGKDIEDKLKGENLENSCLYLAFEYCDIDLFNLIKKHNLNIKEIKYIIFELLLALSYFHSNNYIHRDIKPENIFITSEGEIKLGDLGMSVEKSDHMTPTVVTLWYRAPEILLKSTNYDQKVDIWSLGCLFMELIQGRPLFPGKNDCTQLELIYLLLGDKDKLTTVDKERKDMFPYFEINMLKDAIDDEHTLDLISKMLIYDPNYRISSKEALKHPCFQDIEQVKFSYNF
Protein kinase 7 (PK7), Plasmodium falciparum 3D7 (PF3D7_0213400), sequence (Q7YTF7 1-343): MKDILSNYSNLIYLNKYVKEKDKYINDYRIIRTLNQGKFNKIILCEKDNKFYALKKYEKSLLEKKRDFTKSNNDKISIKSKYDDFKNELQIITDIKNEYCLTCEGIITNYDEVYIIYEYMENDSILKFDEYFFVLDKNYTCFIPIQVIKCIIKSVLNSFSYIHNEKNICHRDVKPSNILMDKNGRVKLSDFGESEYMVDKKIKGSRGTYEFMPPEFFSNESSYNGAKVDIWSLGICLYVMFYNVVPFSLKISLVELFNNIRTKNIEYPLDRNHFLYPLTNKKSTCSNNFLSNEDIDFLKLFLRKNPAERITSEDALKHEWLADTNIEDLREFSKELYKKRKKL
L-lactate dehydrogenase (Plasmodium falciparum (isolate CDC / Honduras)), sequence (Q27743 whole entry, looked up): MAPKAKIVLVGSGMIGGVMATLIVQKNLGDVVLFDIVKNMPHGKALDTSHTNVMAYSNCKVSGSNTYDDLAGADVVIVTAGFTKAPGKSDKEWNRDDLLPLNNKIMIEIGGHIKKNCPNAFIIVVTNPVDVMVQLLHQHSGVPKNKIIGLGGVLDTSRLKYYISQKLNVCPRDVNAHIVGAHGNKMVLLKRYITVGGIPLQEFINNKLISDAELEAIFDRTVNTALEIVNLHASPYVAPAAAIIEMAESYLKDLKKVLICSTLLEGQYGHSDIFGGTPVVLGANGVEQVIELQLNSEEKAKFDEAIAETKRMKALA
Calcium-dependent protein kinase 1 (Plasmodium falciparum (isolate 3D7)), sequence (P62344 whole entry, looked up): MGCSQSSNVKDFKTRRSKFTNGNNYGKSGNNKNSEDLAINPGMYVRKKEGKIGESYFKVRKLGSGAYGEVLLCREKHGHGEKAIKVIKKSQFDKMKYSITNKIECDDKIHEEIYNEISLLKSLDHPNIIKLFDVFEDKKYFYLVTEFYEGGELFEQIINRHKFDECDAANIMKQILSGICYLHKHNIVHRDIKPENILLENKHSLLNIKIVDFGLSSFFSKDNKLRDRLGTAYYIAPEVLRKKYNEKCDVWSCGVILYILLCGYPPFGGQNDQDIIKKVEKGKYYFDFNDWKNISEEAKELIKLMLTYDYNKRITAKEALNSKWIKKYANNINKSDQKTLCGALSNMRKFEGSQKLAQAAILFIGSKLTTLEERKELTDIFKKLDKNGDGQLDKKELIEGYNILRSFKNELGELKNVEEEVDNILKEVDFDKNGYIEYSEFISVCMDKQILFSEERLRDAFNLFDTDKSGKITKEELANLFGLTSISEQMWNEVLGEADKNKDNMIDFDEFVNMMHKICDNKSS

Usually inhibition stands for the relative decrease from the control value, in per cent. As to `Cc1ccc(Nc2nc(C)cc(NC3CCCC3)n2)cc1`, the growth inhibition in assay [1] was 89% (active); in assay [4] it was 100% (active). Further, the inhibition was 33% in assay [2] and 0% in assay [3]. Besides, the result in assay [5], in assay [6], in assay [7] and in assay [8] was inactive.
For the molecule `COc1cc(C(=O)Nc2ccc3nc(N4CCN(C)CC4)cc(C)c3c2)cc(OC)c1OC`, the growth inhibition is 79% (active) in assay [1] and 102% (active) in assay [4]. Further, the results for the inhibition in assay [2] and in assay [3] were 18% and -6%, respectively. Further, the result in assay [5], in assay [6], in assay [7] and in assay [8] was inactive.
For the molecule `COc1ccc(Nc2nc(C)cc(NCc3ccc(-c4c(C)noc4C)cc3)n2)cc1`, the growth inhibition in assay [1] is 50% (active); in assay [4], 99% (active). Further, the inhibition in assay [2] is 48%; in assay [3], -5%. Also, the outcome in assay [5], in assay [6], in assay [7] and in assay [8] was inactive.
With `Cc1c(CC(=O)NCCC2CCN(CCCCCNC(=O)/C=C/c3ccc(Cl)c(Cl)c3)CC2)sc2ccc(Cl)cc12`, the growth inhibition in assay [1] is 8%; in assay [4], 92% (active). The inhibition in assay [2] is 59% (active); in assay [3], 0%. The outcome in assay [5], in assay [6], in assay [7] and in assay [8] was inactive.
In the case of `COc1ccc(-c2cc(-c3nc4ccc(C(=O)N5CCOCC5)cc4[nH]3)c(=O)n(C)c2)cc1OC`, the growth inhibition was 95% (active) in assay [1] and 93% (active) in assay [4]. In addition, the inhibition in assay [2] was 6%; in assay [3] it was 4%. The outcome in assay [5], in assay [6], in assay [7] and in assay [8] was inactive.
Turning to `Fc1ccc2nccc(NN=Cc3ccccc3Cl)c2c1`, the growth inhibition is 39% in assay [1] and 100% (active) in assay [4]. Moreover, the inhibition is 3% in assay [2] and 0% in assay [3]. For the same molecule, the result in assay [5], in assay [6], in assay [7] and in assay [8] was inactive.
In the case of `COc1cccc(C2CCN(CCN3CCC(CNC(=O)c4ccc(-c5ccc(C(F)(F)F)cc5)cc4)CC3)CC2)c1`, the growth inhibition in assay [1] is 42%; in assay [4], 100% (active). Moreover, the results for the inhibition in assay [2] and in assay [3] were 41% and -2%, respectively. The outcome in assay [5], in assay [6], in assay [7] and in assay [8] was inactive.
`Cc1ccc(O)c(Nc2c3c(c(C#N)c4nc5ccccc5n24)CCC3)c1`: the growth inhibition is 2% in assay [1] and 85% (active) in assay [4]. Further, the values for the inhibition in assay [2] and in assay [3] were 7% and -3%, respectively. Moreover, the result in assay [5], in assay [6], in assay [7] and in assay [8] was inactive.
On to `COc1ccc(Nc2nc(NCc3ccc(-n4ccnc4)cc3)cc(-c3ccc(OC)cc3)n2)cc1`, for which the growth inhibition in assay [1] is 25%; in assay [4], 96% (active). The inhibition in assay [2] was 8%; in assay [3], -2%. Also, the outcome in assay [5], in assay [6], in assay [7] and in assay [8] was inactive.
On to `CC(=O)Nc1ccc2[nH]cc(C3CCN(CCC4CCN(C(=O)/C=C/c5ccc(Cl)c(Cl)c5)CC4)CC3)c2n1`, for which the growth inhibition in assay [1] was 80% (active); in assay [4] it was 101% (active). Further, the inhibition in assay [2] was 16%; in assay [3] it was 1%. Moreover, the outcome in assay [5], in assay [6], in assay [7] and in assay [8] was inactive.
Turning to `CCCN1CCN(Cc2ccc(-c3ccc(-c4nc5ccccc5[nH]4)s3)cc2)CC1`, the growth inhibition in assay [1] was 93% (active); in assay [4], 103% (active). In addition, the inhibition in assay [2] is 29%; in assay [3] it was 5%. Moreover, the outcome in assay [5], in assay [6], in assay [7] and in assay [8] was inactive.
On to `Cc1cc(-c2cccc3c(C(=O)N4CCc5cc6nccc(N7CCCN(C)CC7)c6cc54)cccc23)cc(C)n1`, for which the growth inhibition in assay [1] and in assay [4] was 100% (active) in each case. Besides, the inhibition was 17% in assay [2] and 6% in assay [3]. Moreover, the result in assay [5], in assay [6], in assay [7] and in assay [8] was inactive.
For `CCCCOc1ccc(C(=O)C(CCC(CNC(C)(C)C)C(=O)c2ccc(OCCCC)cc2)CNC(C)(C)C)cc1` (stereo not given), the growth inhibition in assay [1] is 92% (active); in assay [4], 94% (active). For the same molecule, the inhibition in assay [2] is 100% (active); in assay [3] it was 1%. Further, the result in assay [5], in assay [6], in assay [7] and in assay [8] was inactive.
In the case of `O=C(/C=C/c1ccccc1Cl)Nc1ccc(Br)c(OCCN2CCN(CCN3CCCC3)CC2)c1`, the values for the growth inhibition in assay [1] and in assay [4] were 89% (active) and 99% (active), respectively. Besides, the inhibition in assay [2] was 26%; in assay [3] it was -7%. Also, the result in assay [5], in assay [6], in assay [7] and in assay [8] was inactive.
With `CN1C(=C2SC(=Nc3ccc4ncccc4c3)N(Cc3ccccc3)C2=O)Sc2ccc(Cl)cc21`, the figures for the growth inhibition in assay [1] and in assay [4] were 75% (active) and 99% (active), respectively. In addition, the inhibition in assay [2] was 4%; in assay [3], -2%. Further, the result in assay [5], in assay [6], in assay [7] and in assay [8] was inactive.
Consider `O=C(/C=C/c1ccc(Cl)c(Cl)c1)NCCCCCN1CCCN(C(=O)Nc2cccc(Cl)c2)CC1`, for which the growth inhibition is 2% in assay [1] and 102% (active) in assay [4]. For the same molecule, the inhibition in assay [2] was 11%; in assay [3] it was 0%. The result in assay [5], in assay [6], in assay [7] and in assay [8] was inactive.
Regarding `CNC(=O)C1Cc2c([nH]c3cc(Br)ccc23)C2(CCN(CCc3ccccc3)CC2)N1` (stereo not given), the growth inhibition in assay [1] is 31%; in assay [4], 101% (active). Moreover, the inhibition in assay [2] was 10%; in assay [3], -8%. Moreover, the outcome in assay [5], in assay [6], in assay [7] and in assay [8] was inactive.
For `CCOc1ccc(C(C)NC(=O)C2COc3ccccc3O2)cc1OCC` (stereo not given), the figures for the growth inhibition in assay [1] and in assay [4] were 100% (active) and 101% (active), respectively. Also, the inhibition is -4% in assay [2] and 1% in assay [3]. Besides, the result in assay [5], in assay [6], in assay [7] and in assay [8] was inactive.
Regarding `COc1ccc(-c2ccc(NC(=O)c3cccc(Cl)c3)cc2)cc1CN(C)CCN(C)C`, the growth inhibition in assay [1] is 35%; in assay [4], 100% (active). Further, the inhibition in assay [2] was 22%; in assay [3], -3%. In addition, the outcome in assay [5], in assay [6], in assay [7] and in assay [8] was inactive.
On to `COc1ccc(C(C(=O)NC2CCN(C[C@H](O)c3ccnc4ccc(OC)cc34)CC2)N2CCN(c3ccc(Cl)c(Cl)c3)CC2)cc1` (stereo not given in full), for which the growth inhibition in assay [1] is 79% (active); in assay [4], 101% (active). Also, the inhibition was 12% in assay [2] and 2% in assay [3]. Besides, the result in assay [5], in assay [6], in assay [7] and in assay [8] was inactive.
